Our source for the inhibition values is ChEMBL document CHEMBL3433997, “St. Jude Leishmania screening dataset” (2016).

The target of the test is Solute carrier family 2, facilitated glucose transporter member 1 (Homo sapiens) (UniProt P11166). The test is described as follows: ST_JUDE_LEISH: Cytotoxicity at 2uM final concentration against transgenic Leishmania Mexicana promastigotes LmGLUT1 that are glucose transport deficient and complemented with the human glucose transporter GLUT1. Activity is measured by DNA content using SYBR green in vitro. The format is functional.
Chain of Solute carrier family 2, facilitated glucose transporter member 1 (Homo sapiens) (P11166 whole entry): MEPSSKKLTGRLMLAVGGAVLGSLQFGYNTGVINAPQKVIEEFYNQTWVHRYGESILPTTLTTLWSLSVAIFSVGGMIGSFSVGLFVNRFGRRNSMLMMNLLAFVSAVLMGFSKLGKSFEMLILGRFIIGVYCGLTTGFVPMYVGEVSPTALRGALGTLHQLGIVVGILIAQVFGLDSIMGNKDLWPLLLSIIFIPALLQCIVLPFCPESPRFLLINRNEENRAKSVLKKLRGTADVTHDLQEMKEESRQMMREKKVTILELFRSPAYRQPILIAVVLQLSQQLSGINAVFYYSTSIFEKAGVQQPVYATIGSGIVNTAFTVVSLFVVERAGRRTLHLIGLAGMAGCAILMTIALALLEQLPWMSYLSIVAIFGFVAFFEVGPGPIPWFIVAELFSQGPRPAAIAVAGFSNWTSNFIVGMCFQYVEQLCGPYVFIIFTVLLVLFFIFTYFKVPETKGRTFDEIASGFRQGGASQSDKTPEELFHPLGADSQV
Usually inhibition stands for the drop in the measured response relative to a control, in per cent. For `O=C(Nc1ccc(C(=O)N(Cc2ccc3c(c2)OCO3)C2CCCC2)cc1)c1cccs1`, the inhibition is 1.03%.
Regarding `COc1ccc2nccc(NCC3(O)CCN(CC(O)c4ccc5c(c4)NC(=O)CS5)CC3)c2n1` (stereo unspecified), the inhibition amounted to 3.39%.
With `CC(C)CNC(=S)N1CCCN(c2nc3ccc(Cl)cc3s2)CC1`, the inhibition was 3.18%.
Take `Nc1cccc(CNCc2ccc(-c3ccc(-c4nc5cc(C(F)(F)F)ccc5[nH]4)s3)cc2)c1`: the inhibition turned out to be 2.29%.
With `O=C(Nc1ccc(Cn2nc(Cl)c(N3CCCNCC3)cc2=O)cc1)c1ccc(-c2ccccc2)cc1`, the inhibition is 7.36%.
Under `CCCN(Cc1nnc(-c2cccs2)o1)C(=O)CSc1nnnn1-c1ccc(C)c(C)c1` stands 12.1%; under `CCCCCOc1ccc(/N=C2\C=C(O)C(=O)c3ccccc32)cc1`, 1.82%; under `CC(=O)Nc1cc(C(=O)Nc2cccc(-c3cccc(-c4nc5cccc(C)c5[nH]4)c3)c2)ccc1C`, 2.89%.
The same measure for `CSCCC(C(=O)O)N1C(=O)c2ccccc2C1=O` (stereo unspecified): 0.66%; for `Cc1noc(-c2ccc(O)cc2O)c1-c1ccc2c(c1)OCCCO2`: 0.11%; for `O=C(NCCCCCN1CCC(c2c[nH]c3ccccc23)CC1)c1ccc(Cl)c(Cl)c1`: 2.42%.
The same measure for `CCOc1ccc(-n2nc3c(Cl)nnc(-c4ccccc4)c3c2-c2ccccc2)cc1`: 4.48%; for `CCc1sc(N2CCN(C)CC2)nc1C(=O)Nc1ccc(F)cc1C(F)(F)F`: -1.9%.
Take `COc1ccc(-n2ccnc2SCC(=O)Nc2cccc(C(F)(F)F)c2)c(OC)c1`: the inhibition amounted to 0.63%.
The same measure for `O=C(Nc1cccc(CN2CCN(Cc3cccc(O)c3)CC2)c1)c1cc2ccccc2s1`: 3.62%; for `CCNc1nc(OCC(F)(F)F)nc(N(c2ccccc2)c2ccccc2)n1`: 0.4%.
